# Records with an inconclusive call do not appear. Unmarked numbers belong to inactive results. Active and inactive are the calls of the source. Calls follow the shape of the dose curve; as a rule, active = well fitted cell-killing curve with a large enough effect; inconclusive = small, poorly fitted or top-dose-only effect, or effect the other way; inactive = no such curve, though single readings can be large or run the other way.
# Assay: Viability qHTS for spleen associated tyrosine kinase inhibitor (SYKi) drug resistant MV4-11 cells (AID 1963824); also: nearly all actives have a fitted effect of over 35% in size
# Details: SYKi-resistant MV4-11 viability, CellTiter-Glo, 72 h; series mostly up to 45 µM; viability, % of control: at the top concentration
# Outline: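 SYK-inhibitor-resistant MV4-11 AML cells were seeded at 500 per well onto compound and cultured 72 hours (37 °C, 5% CO2). CellTiter-Glo was then added, and after 10 min at room temperature, luminescence gave viability.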
# Potency is read from the fitted curve at half-maximal effect.
SMILES,"viability, % of control",Potency
CC1(C)CC[C@]2(C(=O)O[C@@H]3O[C@H](CO)[C@@H](O)[C@H](O)[C@H]3O)CC[C@]3(C)C(=CCC4[C@@]5(C)C[C@@H](O)[C@H](O)[C@@](C)(CO)C5[C@H](O)C[C@]43C)C2C1 (some centres undefined),87.9% [at 17.3 µM],
COc1cc(Br)c(S(=O)(=O)Nc2ccc(Cl)c(O[C@@H]3CCN(C)C3)c2)cc1OC,,6.51 µM (active)
CC(=O)O[C@@H]1[C@@H](OC(C)=O)[C@H](C)O[C@@H](O[C@H]2[C@@H]3C=CO[C@@H](O[C@@H]4O[C@H](CO)[C@@H](O)[C@H](O)[C@H]4O)[C@@H]3[C@@]3(CO)O[C@@H]23)[C@@H]1OC(=O)/C=C/c1ccccc1,,6.11 µM (active)
Cc1nc2ccccc2n1Cc1ccc(Cl)cc1,,0.422 µM (active)
C=C(C)C1Cc2cc(C(=O)OC3OC(CO)C(O)C(O)C3O)ccc2O1 (centres undefined),77.5%,
CC1=CC(=O)C2C(C)(C)CCC[C@]2(C)[C@H]1CC[C@H](C)CC(=O)O (some centres undefined),74.9%,
COc1ccc(Oc2c(Cl)cnn(C3c4ccccc4-c4ccccc43)c2=O)cc1,,14.6 µM (active)
C/C(=C\CCC(C)(C)O)CCO[C@@H]1O[C@H](CO[C@@H]2O[C@@H](C)[C@H](O)[C@@H](O)[C@H]2O)[C@@H](O)[C@H](O)[C@H]1O,94.8% [at 17.3 µM],
OC(CNCCc1c[nH]c2ccccc12)Cn1c2ccccc2c2ccccc21 (centres undefined),,5.17 µM (active)
COC1C=C(C)C(O)(CO)C2(C)CCCC(C)(C)C12 (centres undefined),81.2%,
O=C(NCc1ccccc1)[C@H](Cc1ccccc1)NC(=O)[C@H]1O[C@@H]1C(=O)NCCc1ccc(O)cc1,,13.2 µM (active)
COC(=O)CC(O)C1OC(c2ccccc2)C(O)C1O (centres undefined),55.5%,
CC1(CO)CC2C(O)C3=C(CC(C)(O)C2C1)C(=O)OC3 (centres undefined),105%,
C=C1C(=O)O[C@@H]2CC(C)=C([C@@H](C)CCCO)[C@@H](OC(=O)C(C)C)[C@H]12,,4.04 µM (active)
OC[C@H]1O[C@@H](O[C@H]2[C@H](OCc3ccccc3)O[C@H](CO[C@@H]3OC[C@@H](O)[C@H](O)[C@H]3O)[C@@H](O)[C@@H]2O)[C@H](O)[C@@H](O)[C@@H]1O,72.1% [at 17.3 µM],
CS(=O)(=O)c1ccc(-c2cn3ccccc3n2)cc1,75.9%,
CN(C)CCn1cc(S(=O)(=O)c2cccc(F)c2)c2cccnc21,68.5%,
CNC(=O)c1ccccc1Nc1cc(Nc2ccc(N3CCOCC3)cc2OC)ncc1C(F)(F)F,,0.326 µM (active)
CCN(CC)CCNC(=O)c1c(C)[nH]c(/C=C2\C(=O)Nc3ccc(Cl)cc32)c1C,,0.0146 µM (active)
CN1CCN(CCCNc2ncc(Cl)c(-c3cc4c(C(=O)NC5CC5)cccc4s3)n2)CC1,,18.6 µM (active)

SMILES,"viability, % of control",Potency
CC(=O)O[C@@H]1[C@@H](O)[C@H](C)O[C@@H](O[C@H]2[C@@H]3C=CO[C@@H](O[C@@H]4O[C@H](CO)[C@@H](O)[C@H](O)[C@H]4OC(C)=O)[C@@H]3[C@@]3(CO)O[C@@H]23)[C@@H]1OC(=O)/C=C/c1ccc(O)cc1,92.7% [at 17.3 µM],
O=C(/C=C/c1ccc(O)cc1)OC[C@H]1O[C@H](O[C@@]2(CO)O[C@@H](CO)[C@H](O)[C@H]2O)[C@H](O)[C@@H](O)[C@@H]1O,92.2% [at 17.3 µM],
COc1ccc(C[C@H](N)C(=O)N[C@H]2[C@@H](O)[C@H](n3cnc4c(N(C)C)ncnc43)O[C@@H]2CO)cc1,,0.184 µM (active)
COC(=O)/C=C/C=C/C(=O)OC1C=C2COC(=O)C2(O)C2(C)CCCC(C)(C)C12 (centres undefined),,8.93 µM (active)
COc1cc2ncnc(Nc3ccc(Oc4ccccc4)cc3)c2cc1OC,,0.291 µM (active)
CN1C[C@@H]2c3ccccc3Oc3ccc(Cl)cc3[C@H]2C1,,18.6 µM (active)
CC(=O)O[C@@H]1[C@H](O[C@@H]2O[C@H](CO)[C@@H](O)[C@H](O)[C@H]2O)[C@@H](O[C@@H]2O[C@@H](C)[C@H](O)[C@@H](O[C@@H]3O[C@H](CO)[C@@H](O)[C@H](O)[C@H]3O)[C@H]2O)[C@H](OC(=O)C23CCC4(C)C(=CCC5C6(C)CC(O)C(O[C@@H]7O[C@H](C(=O)O)[C@@H](O)[C@H](O)[C@H]7O)C(C)(C(=O)O)C6CCC54C)C2CC(C)(C)CC3O)O[C@@H]1C (some centres undefined),102% [at 9.25 µM],
CC(C)S(=O)(=O)NC[C@H](C)c1ccc(NC(=O)c2cc(F)cc(F)c2)cc1,,14.6 µM (active)
O=C1CCCC2=C1C1(CCCC1)N=C(Nc1nc3ccccc3o1)N2,,3.66 µM (active)
COC(=O)C1=CO[C@@H](O[C@@H]2O[C@H](CO[C@@H]3O[C@H](COC(=O)/C=C/c4ccc(O)cc4)[C@@H](O)[C@H](O)[C@H]3O)[C@@H](O)[C@H](O)[C@H]2O)[C@@H]2C(CO)=CC[C@H]12,91.9% [at 17.3 µM],
OC[C@H]1O[C@@H](O[C@@H]2OC=C[C@H]3[C@H](O)[C@@H]4O[C@]4(CO)[C@@H]23)[C@H](O)[C@@H](O)[C@@H]1O,95%,
COC1CC/C=C(\C)C(=O)Nc2cc(O)cc(c2)CC(C)CC(OC)C(O)C(C)/C=C(\C)C1OC(N)=O (centres undefined),,0.632 µM (active)
O=C(Nc1ccc(-n2nc(C(F)(F)F)cc2C(F)(F)F)cc1)c1ccncc1F,,10.3 µM (active)
COc1cc(CN(CCN)C(=O)c2cccs2)ccc1OCc1ccccc1,,16.4 µM (active)
CO[C@H]1C[C@@H]2CC[C@@H](C)[C@@](O)(O2)C(=O)C(=O)N2CCCC[C@H]2C(=O)O[C@H]([C@H](C)C[C@@H]2CC[C@@H](OCCO)[C@H](OC)C2)CC(=O)[C@H](C)/C=C(/C)[C@@H](O)[C@@H](OC)C(=O)[C@H](C)C[C@H](C)/C=C\C=CC=C1C,,11.8 µM (active)
CC1(C)C=Cc2c(ccc3c2[N+]([O-])=C2C3(O)CC34NC(=O)C5(CCCN5C3=O)CC4C2(C)C)O1 (centres undefined),76.4% [at 17.3 µM],
O=C(NS(=O)(=O)c1ccc(Br)s1)c1ccc(Cl)cc1Cl,,9.2 µM (active)
Cn1cc(C2=C(c3cn(CCCSC(=N)N)c4ccccc34)C(=O)NC2=O)c2ccccc21,,0.411 µM (active)
COc1ccc(CCc2nc3cc(-c4c(C)noc4C)ccc3n2C[C@H](C)N2CCOCC2)cc1Cl,,5.8 µM (active)
